Compounds without any hit were thinned out: in the full panel of roughly 83,000, 20% have a hit.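 In brief: 96-well plates, 48 h treatment, single concentration, percent growth endpoint.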 Activity calls are given as the source filed them. The calls were made as follows: active = growth percent below 10; inactive = the rest.
System: HL-60(TB) leukemia
Assay: NCI-60 one-dose screen, 48 h (100 = growth as untreated, 0 = no growth, -100 = all killed)
Conditions: 10 µM unless noted

Question: How did the growth turn out when `O=C1c2cc3c(cc2-c2c1c1ccc(F)cc1c(=O)n2C[C@H](O)[C@H](O)[C@H](O)CO)OCO3` was run?
Answer: -14.8% (active)

Question: With `CCCC(O)Cn1ncc(C(=O)OCC)c1NC(=O)NCc1cccc(C(F)(F)F)c1` (stereo not given) as the compound, how does the growth read?
Answer: 71.2% (inactive)

Question: Which growth does the source give for `CCC(C)C1NC(=O)c2nc(oc2-c2ccccc2)-c2csc(n2)-c2csc(n2)-c2nc(oc2C)-c2coc(n2)CNC(=O)C(C(C)CC)NC1=O` (stereo not given) here?
Answer: -69.7% (active)

Question: How did the growth turn out when `COc1ccc(C(=O)/C=C/c2c(C(F)(F)F)nc3sccn23)cc1OC` was run?
Answer: -35.6% (active)

Question: How did the growth turn out when `O=C(NCc1ccccc1)C(Cl)Cl` was run?
Answer: 95.9% (inactive)

Question: For `c1ccc(-c2oc3ccccc3c2-c2ccccc2)cc1`, which growth is on record?
Answer: 48.5% (inactive)

Question: With `c1ccc(-c2ccc3c(c2)C2(CCNCC2)CN3)cc1` as the compound, how does the growth read?
Answer: 93.7% (inactive)

Question: With `O=c1[nH]nc(-c2ccccc2)c2sc3ncc(-c4ccc(Br)cc4)n3c12` as the compound, how does the growth read?
Answer: 12.7% (inactive)

Question: Which growth does the source give for `c1ccc2c(c1)CN(CCCN1CCOCC1)C2` here?
Answer: 105% (inactive)

Question: Which growth does the source give for `CCn1c(-c2cc3c([nH]c4ccccc43)c(-c3cccc(O)c3)n2)n[nH]c1=S` here?
Answer: 4.16% (active)

Question: With `CCOC(=O)C(CSC(c1ccccc1)(c1ccccc1)c1ccccc1)NC(=O)C(CSC(c1ccccc1)(c1ccccc1)c1ccccc1)NC(c1ccccc1)(c1ccccc1)c1ccccc1` (stereo not given) as the compound, how does the growth read?
Answer: 118% (inactive)

Question: With `O=c1c2cccc3c(Nc4ccccn4)ccc(c32)c2nc3ccccc3n12` as the compound, how does the growth read?
Answer: 62.3% (inactive)

Question: `CC1(n2nnnc2N2CCCN(c3ncccc3N)CC2)CCC1` was tested. Which growth did it give?
Answer: 102% (inactive)

Question: For `CCCCCC(C)(O)C(C(=O)O)c1ccccc1` (stereo not given), which growth is on record?
Answer: 110% (inactive)

Question: `Brc1c[n+](Cc2ccc3ccccc3c2)cn1Cc1ccc2ccccc2c1` was tested. Which growth did it give?
Answer: -47.5% (active)

Question: With `COc1nc2c(c(=O)n1C)CN(Cc1ccccc1)C=N2` as the compound, how does the growth read?
Answer: 92.9% (inactive)

Question: For `CC(C(C(=O)N1CCCCC1)N1CCCCC1)N1CCCCC1` (stereo not given), which growth is on record?
Answer: 104% (inactive)

Question: With `COc1ccc2sc(N(Cc3cccnc3)C(=O)c3ccc(C#N)cc3)nc2c1` as the compound, how does the growth read?
Answer: 63.4% (inactive)

Question: How did the growth turn out when `Nc1nc2c(c3ncccc13)C(c1cccc(Cl)c1)Cc1ncccc1-2` (stereo not given) was run?
Answer: -6.22% (active)

Question: For `CN(C)c1ccc(-c2nc3ncc(Br)cc3o2)cc1`, which growth is on record?
Answer: 85.8% (inactive)

Question: `Cc1ccc2cccc(OC(=O)Nc3cccc(C(F)(F)F)c3)c2n1` was tested. Which growth did it give?
Answer: 67% (inactive)

Question: With `CN(C)S(=O)(=O)c1cccc(C(=O)Nc2nc(-c3ccc(F)c(F)c3)cs2)c1` as the compound, how does the growth read?
Answer: 61.1% (inactive)

Question: How did the growth turn out when `Nc1n[nH]c2cccc(C#Cc3cccc(C(=O)Nc4ccc(Cl)c(C(F)(F)F)c4)c3)c12` was run?
Answer: 21% (inactive)

Question: `Cc1ccc(Cl)cc1Nc1nc(C(F)(F)F)ccc1C(=O)N/N=C/c1cccnc1` was tested. Which growth did it give?
Answer: 3.36% (active)

Question: `O=C(Nc1ccccc1Cl)c1c[nH]c(=O)c(-c2ccc(N3CCCOC4(CC4)C3)cc2)c1` was tested. Which growth did it give?
Answer: 28.3% (inactive)

Question: Which growth does the source give for `Clc1ccc(Cn2cc(-c3nc4ccc(Br)nc4n3Cc3ccc(Cl)cc3)c3cccnc32)cc1` here?
Answer: 94.1% (inactive)

Question: Which growth does the source give for `CCCCN(CCCC)Cc1c(C)[nH]c2cc(OC)ccc2c1=O` here?
Answer: 94.1% (inactive)

Question: How did the growth turn out when `CCCCCCCCCCN=C(c1ccc(N(C)C)cc1)c1ccc(N(C)C)cc1` was run?
Answer: 11.2% (inactive)

Question: For `Clc1ccc(Nc2nc(Nc3ccccc3)nc(Nc3ccc(-c4cc(-c5ccc(Cl)cc5)on4)cc3)n2)cc1`, which growth is on record?
Answer: 55.3% (inactive)

Question: Which growth does the source give for `S=c1[nH]cccc1-c1nnc2n1Nc1nc3ccccc3cc1CS2` here?
Answer: 105% (inactive)

Question: For `COC(=O)[C@]12CCC(C)(C)C[C@H]1[C@H]1C(=O)C[C@@H]3[C@@]4(C)c5c([nH]c6ccccc6c5=O)C(C)(C)[C@@H]4CC[C@@]3(C)[C@]1(C)CC2`, which growth is on record?
Answer: 21.8% (inactive)

Question: How did the growth turn out when `O=S(=O)(NCCCNc1nccc(-c2c(-c3cccc(F)c3)nc3occn23)n1)c1ccc(F)cc1` was run?
Answer: 5.83% (active)

Question: Which growth does the source give for `Cc1ccc(S(=O)(=O)CCCl)cc1` here?
Answer: 91.7% (inactive)

Question: `Cn1c(=O)c2c(nc(Br)n2CCC(=O)Nc2ccc(F)cc2)n(C)c1=O` was tested. Which growth did it give?
Answer: 91.8% (inactive)

Question: With `O=C(Cn1cc(CN2C(=O)c3ccccc3S2(=O)=O)nn1)Nc1cccc(Cl)c1` as the compound, how does the growth read?
Answer: 103% (inactive)

Question: Which growth does the source give for `CCC[S@](=O)c1ccc2nc(NC(=O)OC)[nH]c2c1` here?
Answer: 77.1% (inactive)

Question: `N#CC1c2ccccc2-c2ccccc2N1C(=O)c1ccccc1` (stereo not given) was tested. Which growth did it give?
Answer: 21.6% (inactive)

Question: For `COc1cc2ncnc(Oc3ccc(NC(=O)Nc4ccc(C5(C#N)CCCC5)cc4)c4ccccc34)c2cc1OC`, which growth is on record?
Answer: 72.6% (inactive)

Question: For `COc1cc(/C=C2\C(=O)Nc3ccc(N(C)C)cc32)cc(OC)c1OC`, which growth is on record?
Answer: 27.5% (inactive)

Question: `CC(C)(C)C(=O)/C=C/c1ccc([N+](=O)[O-])cc1` was tested. Which growth did it give?
Answer: 75.2% (inactive)

Reference: PubChem BioAssay (NCI)
